# PubChem BioAssay AID1159580 (chemical genetic matrix, 2015)
# In all, about 5,500 compounds went through this assay and about 2,000 (36%) were called active. Not shown: some 18% with an inconclusive outcome. Some of the results follow. A number with no mark means an inactive call. Rule as the data show it: active = normalized growth mostly below about 0.91 (no sharp cut-off); inconclusive = no clear call, values can overlap the other calls; inactive = mostly above about 0.92.
# Assay: chemical genetic growth profiling, strain panel (AID 1159580);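 also: tested at 20 µM; growth read once vehicle control cultures reached saturation at 30 °C; 1 = growth at the plate median or of vehicle wells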
# Conditions: S. cerevisiae deletion strains, growth OD
smiles,measurement,setting,value
CC(C)(C)C(=O)C(Oc1ccc(Cl)cc1)n1cncn1 (stereo not given),normalized growth,"locus YAL021C, strain ccr4, stronger effect = lower value",0.639 (active)
same,normalized growth,"locus YAL026C, strain drs2, stronger effect = lower value",0.081 (active)
same,normalized growth,"locus YAL030W, strain snc1, stronger effect = lower value",0.133 (active)
same,normalized growth,"locus YBL061C, strain skt5, stronger effect = lower value",0.136 (active)
same,normalized growth,"locus YBR009C, strain hhf1, stronger effect = lower value",0.133 (active)
same,normalized growth,"locus YBR023C, strain chs3, stronger effect = lower value",0.131 (active)
same,normalized growth,"locus YBR171W, strain sec66, stronger effect = lower value",0.591 (active)
same,normalized growth,"locus YBR231C, strain swc5, stronger effect = lower value",0.119 (active)
same,normalized growth,"locus YBR279W, strain paf1, stronger effect = lower value",0.198 (active)
same,normalized growth,"locus YCL011C, strain gbp2, stronger effect = lower value",0.124 (active)
same,normalized growth,"locus YCL016C, strain dcc1, stronger effect = lower value",0.129 (active)
same,normalized growth,"locus YCL061C, strain MRC1, stronger effect = lower value",0.203 (active)
same,normalized growth,"locus YCL069W, strain vba3, stronger effect = lower value",0.106 (active)
same,normalized growth,"locus YCR088W, strain abp1, stronger effect = lower value",0.25 (active)
same,normalized growth,"locus YDL005C, strain med2, stronger effect = lower value",0.565 (active)
same,normalized growth,"locus YDL040C, strain nat1, stronger effect = lower value",0.272 (active)
same,normalized growth,"locus YDR001C, strain nth1, stronger effect = lower value",0.221 (active)
same,normalized growth,"locus YDR069C, strain doa4, stronger effect = lower value",0.655 (active)
same,normalized growth,"locus YDR137W, strain rgp1, stronger effect = lower value",0.779 (active)
same,normalized growth,"locus YDR159W, strain sac3, stronger effect = lower value",0.171 (active)
same,normalized growth,"locus YDR195W, strain ref2",0.573 (active)
same,normalized growth,"locus YDR297W, strain sur2, stronger effect = lower value",0.19 (active)
same,normalized growth,"locus YDR334W, strain swr1, stronger effect = lower value",0.141 (active)
same,normalized growth,"locus YDR335W, strain msn5, stronger effect = lower value",0.223 (active)
same,normalized growth,"locus YDR392W, strain spt3, stronger effect = lower value",0.104 (active)
same,normalized growth,"locus YEL003W, strain gim4, stronger effect = lower value",0.154 (active)
same,normalized growth,"locus YEL037C, strain rad23, stronger effect = lower value",0.268 (active)
same,normalized growth,"locus YEL061C, strain CIN8 (second series), stronger effect = lower value",0.139 (active)
same,normalized growth,"locus YER015W, strain faa2, stronger effect = lower value",0.201 (active)
same,normalized growth,"locus YER016W, strain bim1, stronger effect = lower value",0.187 (active)
same,normalized growth,"locus YER111C, strain swi4, stronger effect = lower value",0.758 (active)
same,normalized growth,"locus YER155C, strain BEM2 (second series), stronger effect = lower value",0.746 (active)
same,normalized growth,"locus YFR010W, strain ubp6, stronger effect = lower value",0.558 (active)
same,normalized growth,"locus YGL167C, strain pmr1, stronger effect = lower value",0.923
same,normalized growth,"locus YGL173C, strain kem1, stronger effect = lower value",0.701 (active)
same,normalized growth,"locus YGL227W, strain vid30, stronger effect = lower value",0.158 (active)
same,normalized growth,"locus YGL240W, strain doc1, stronger effect = lower value",0.714 (active)
same,normalized growth,"locus YGL253W, strain hxk2, stronger effect = lower value",0.0776 (active)
same,normalized growth,"locus YHR013C, strain ard1, stronger effect = lower value",0.162 (active)
same,normalized growth,"locus YHR027C, strain rpn1, stronger effect = lower value",0.337 (active)
same,normalized growth,"locus YHR030C, strain SLT2, stronger effect = lower value",0.113 (active)
same,normalized growth,"locus YHR079C, strain IRE1, stronger effect = lower value",0.264 (active)
same,normalized growth,"locus YHR142W, strain chs7, stronger effect = lower value",0.107 (active)
same,normalized growth,"locus YJL092W, strain hpr5, stronger effect = lower value",0.177 (active)
same,normalized growth,"locus YJL095W, strain BCK1 (second series), stronger effect = lower value",0.0779 (active)
same,normalized growth,"locus YJL095W, strain BCK1, stronger effect = lower value",0.129 (active)
same,normalized growth,"locus YJL115W, strain asf1, stronger effect = lower value",0.396 (active)
same,normalized growth,"locus YJL129C, strain trk1, stronger effect = lower value",0.183 (active)
same,normalized growth,"locus YJL154C, strain vps35, stronger effect = lower value",0.409 (active)
same,normalized growth,"locus YJL164C, strain tpk1, stronger effect = lower value",0.11 (active)
same,normalized growth,"locus YJL166W, strain qcr8, stronger effect = lower value",0.109 (active)
same,normalized growth,"locus YJL187C, strain SWE1, stronger effect = lower value",0.135 (active)
same,normalized growth,"locus YJR066W, strain TOR1, stronger effect = lower value",0.14 (active)
same,normalized growth,"locus YKL160W, strain elf1, stronger effect = lower value",0.112 (active)
same,normalized growth,"locus YKR026C, strain gcn3, stronger effect = lower value",0.47 (active)
same,normalized growth,"locus YKR091W, strain srl3, stronger effect = lower value",0.247 (active)
same,normalized growth,"locus YLL001W, strain dnm1, stronger effect = lower value",0.168 (active)
same,normalized growth,"locus YLL026W, stronger effect = lower value",0.0984 (active)
same,normalized growth,"locus YLL041C, strain sdh2, stronger effect = lower value",0.159 (active)
same,normalized growth,"locus YLR027C, strain aat2, stronger effect = lower value",0.115 (active)
same,normalized growth,"locus YLR113W, strain HOG1, stronger effect = lower value",0.308 (active)
same,normalized growth,"locus YLR221C, strain rsa3, stronger effect = lower value",0.118 (active)
same,normalized growth,"locus YLR258W, strain gsy2, stronger effect = lower value",0.133 (active)
same,normalized growth,"locus YLR262C, strain YPT6 (second series), stronger effect = lower value",0.66 (active)
same,normalized growth,"locus YLR320W, strain mms22, stronger effect = lower value",0.125 (active)
same,normalized growth,"locus YLR342W, strain FKS1, stronger effect = lower value",0.155 (active)
same,normalized growth,"locus YLR357W, strain rsc2, stronger effect = lower value",0.513 (active)
same,normalized growth,"locus YLR370C, strain arc18, stronger effect = lower value",0.184 (active)
same,normalized growth,"locus YLR384C, strain iki3, stronger effect = lower value",0.672 (active)
same,normalized growth,"locus YML120C, strain ndi1, stronger effect = lower value",0.153 (active)
same,normalized growth,"locus YMR058W, strain fet3, stronger effect = lower value",0.184 (active)
same,normalized growth,"locus YMR125W, strain sto1, stronger effect = lower value",0.147 (active)
same,normalized growth,"locus YMR129W, stronger effect = lower value",0.161 (active)
same,normalized growth,"locus YMR205C, strain PFK2, stronger effect = lower value",0.172 (active)
same,normalized growth,"locus YMR231W, strain pep5, stronger effect = lower value",0.805 (active)
same,normalized growth,"locus YNL071W, strain lat1, stronger effect = lower value",0.0893 (active)
same,normalized growth,"locus YNL183C, strain NPR1, stronger effect = lower value",0.178 (active)
same,normalized growth,"locus YNL209W, strain ssb2, stronger effect = lower value",0.394 (active)
same,normalized growth,"locus YNL248C, strain rpa49, stronger effect = lower value",0.142 (active)
same,normalized growth,"locus YNL322C, strain KRE1 (second series), stronger effect = lower value",0.228 (active)
same,normalized growth,"locus YNR049C, strain mso1, stronger effect = lower value",0.159 (active)
same,normalized growth,"locus YOR001W, strain rrp6, stronger effect = lower value",0.181 (active)
same,normalized growth,"locus YOR070C, strain gyp1, stronger effect = lower value",0.0975 (active)
same,normalized growth,"locus YOR080W, strain dia2, stronger effect = lower value",0.259 (active)
same,normalized growth,"locus YOR083W, strain WHI5, stronger effect = lower value",0.257 (active)
same,normalized growth,"locus YOR106W, strain vam3, stronger effect = lower value",0.211 (active)
same,normalized growth,"locus YOR231W, strain MKK1, stronger effect = lower value",0.273 (active)
same,normalized growth,"locus YOR265W, strain rbl2, stronger effect = lower value",0.164 (active)
same,normalized growth,"locus YOR270C, strain vph1, stronger effect = lower value",0.123 (active)
same,normalized growth,"locus YOR290C, strain snf2, stronger effect = lower value",0.153 (active)
same,normalized growth,"locus YPL051W, strain arl3, stronger effect = lower value",0.357 (active)
same,normalized growth,"locus YPL078C, strain atp4, stronger effect = lower value",0.203 (active)
same,normalized growth,"locus YPL106C, strain sse1, stronger effect = lower value",0.156 (active)
same,normalized growth,"locus YPL240C, strain hsp82, stronger effect = lower value",0.166 (active)
same,normalized growth,"locus YPL256C, strain CLN2, stronger effect = lower value",0.357 (active)
